From PubChem BioAssay (Tox21)
Inconclusive results are not listed. Activity calls are given as the source filed them. Calls come from the whole dose curve.

Assay: qHTS assay for small molecule agonists of the p53 signaling pathway - cell viability (AID 651633);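 note: p53RE-bla HCT reporter cells with a stable beta-lactamase p53 reporter; nearly all actives have a fitted effect of over 30% in size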
Details: p53RE-bla HCT-116 viability, ATP luminescence, 16 h; series mostly up to 83.3 µM
From the text: National Center for Advancing Translational Sciences [NCATS]
NIH Chemical Genomics Center [NCGC]
U.S. Environmental Protection Agency [EPA]
National Institutes of Environmental Health Sciences [NIEHS]
National Toxicology Program [NTP]
U.S. Food and Drug Administration [FDA]
p53, a tumor suppressor protein, is activated following cellular insult, including DNA damage and other cellular stresses. The activation of p53 regulates cell fate by inducing DNA repair, cell cycle arrest, apoptosis, or cellular senescence. The activation of p53, therefore, is a good indicator of DNA damage and other cellular stresses. […] The activation of the reporter gene under culture conditions can be detected by fluorescence intensity. This cell line was used to screen the Tox21 compound library in a 1536-well plate format and to identify agonists that activate the p53 signaling pathway.
Tox21 Assay Protocol Summary:
The p53RE-bla cells were dispensed at 4,000 cells/5 ul/well in 1536-well black wall/clear bottom plates using a Multidrop dispenser. After the assay plates were incubated at a 37 C/5% CO2 incubator for 5 hours, 23 nL of compounds dissolved in DMSO, positive controls or DMSO only was transferred to the assay plate by a pin tool. The plates were incubated at 37 C for 16 hours. After 1 uL of LiveBLAzerTM B/G FRET substrate was added using a Flying Reagent Dispenser, the plates were incubated at room temperature for 2 hours, and fluorescence intensity was measured by an Envision plate reader.
For cell viability readout that measures cytotoxicity, 4 ul/well of CellTiter-Glo reagent was added into the assay plates using a Flying Reagent Dispenser. After 30 min incubation at room temperature, the luminescence intensity in the plates was measured using a ViewLux plate reader.

SMILES | outcome
N#Cc1ccc(C(=O)O)cc1 | inactive
CC1=CCC(C(C)C)=CC1 | inactive
CCOC(=O)CC(=O)c1ccccc1 | inactive
O=C1O[C@@H]2[C@@H](O)[C@H](O)O[C@@H]2[C@H]1O | inactive
NCCN1CCOCC1 | inactive
CC[C@H](C)C(=O)O[C@H]1C[C@H](O)C=C2C=C[C@H](C)[C@H](CC[C@@H](O)C[C@@H](O)CC(=O)O)[C@H]21 | inactive
C[C@@H](O)[C@H]1C(=O)N2C(C(=O)O)=C(SCCN=CN)C[C@H]12 | inactive
Nc1ccc(S(=O)(=O)Nc2ccc(Cl)nn2)cc1 | inactive
CCOCCOCCOCC | inactive
C[C@H](CCC(=O)O)[C@H]1CC[C@H]2[C@@H]3C(=O)C[C@@H]4CC(=O)CC[C@]4(C)[C@H]3CC(=O)[C@]12C | inactive
O=C(/N=N/C(=O)OCc1ccccc1)OCc1ccccc1 | inactive
OCCC(F)(F)C(F)(F)C(F)(F)C(F)(F)C(F)(F)C(F)(F)C(F)(F)C(F)(F)F | inactive
CCCC(=O)C(C)=O | inactive
CC(N)C(=O)OC(C)(C)Cc1ccc(Cl)cc1 (stereo not given) | inactive
CCC(C)NC(N)=O (stereo not given) | inactive
O=C(Nc1ccc(Cl)c(Cl)c1)C1CC1 | inactive
CCN(CC)CC(=O)Nc1c(C)cccc1C | inactive
CC(C)=O | inactive
O=S(=O)(O)c1ccc2cc(O)c(S(=O)(=O)O)cc2c1 | inactive
O=C1c2ccccc2C(=O)C1c1ccccc1 | inactive

SMILES | outcome
O=C1c2ccccc2C(=O)c2cc(S(=O)(=O)O)ccc21 | inactive
C[C@@H]1O[C@@H](O[C@@H]2[C@@H](O)[C@H](OCCc3ccc(O)c(O)c3)O[C@H](CO[C@@H]3O[C@H](CO)[C@@H](O)[C@H](O)[C@H]3O)[C@H]2OC(=O)/C=C/c2ccc(O)c(O)c2)[C@H](O)[C@H](O)[C@H]1O | inactive
CCC(C)(CCC(C)C)C(=O)O (stereo not given) | inactive
COc1ccc2c(c1OC)C(=O)O[C@@H]2[C@H]1c2c(cc3c(c2OC)OCO3)CCN1C | inactive
CC(=O)Nc1ccc(S(=O)(=O)Cl)cc1 | inactive
C=C(C)C(=O)OCCOP(=O)(O)OCCOC(=O)C(=C)C | inactive
O=C(O)c1cc(Cl)cc([N+](=O)[O-])c1Cl | inactive
CC(CC=O)CCCC(C)(C)O (stereo not given) | inactive
Cc1cccc(C)c1NC(=O)c1ccccc1C(=O)O | inactive
O=C(CS(=O)Cc1ccco1)NC/C=C\COc1cc(CN2CCCCC2)ccn1 (stereo not given) | inactive
Nc1nnc(-c2cccc(Cl)c2Cl)c(N)n1 | inactive
c1ccc2c(c1)ccc1c3ccccc3ccc21 | inactive
OC[C@H](Cc1cccc(O)c1)[C@H](CO)Cc1cccc(O)c1 | inactive
CCO[Si](CCCS)(OCC)OCC | inactive
c1ccc2nccnc2c1 | inactive
N[C@@H](CCC(=O)Nc1ccc([N+](=O)[O-])cc1)C(=O)O | inactive
COCCOC(=O)C1=C(C)NC(C)=C(C(=O)OC(C)C)C1c1cccc([N+](=O)[O-])c1 (stereo not given) | inactive
CC(C)CCCCOC(=O)c1ccccc1C(=O)OCCCCC(C)C | inactive
ClCCCl | inactive
C[C@@H](Oc1ccc(CNC(=O)c2cccnc2Oc2ccc3c(c2)OCO3)c(F)c1)C(=O)O | inactive
